# Compounds without any hit were thinned out: in the full panel of roughly 83,000, 20% have a hit.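 Growth was measured after 48 h exposure to one concentration of compound in 96-well plates. Values under 10 count as active.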 A number with no mark means an inactive call. Calls of active or inactive are those of the source.
# Assays:
# Test in all cases: NCI-60 one-dose screen, 48 h (100 = growth as untreated, 0 = no growth, -100 = all killed)
# Conditions in all cases: 10 µM unless noted
# NCI-H23 lung = system: NCI-H23 lung
# NCI-H226 lung = system: NCI-H226 lung
# NCI-H322M lung = system: NCI-H322M lung
# HOP-62 NSCLC = system: HOP-62 NSCLC
# NCI-H460 lung = system: NCI-H460 lung
# HOP-92 NSCLC = system: HOP-92 NSCLC
# NCI-H522 lung = system: NCI-H522 lung
# A549/ATCC NSCLC = system: A549/ATCC NSCLC
# 786-0 renal = system: 786-0 renal
# COLO 205 colon = system: COLO 205 colon
Compound,growth (NCI-H23 lung),growth (NCI-H226 lung),growth (NCI-H322M lung),growth (HOP-62 NSCLC),growth (NCI-H460 lung),growth (HOP-92 NSCLC),growth (NCI-H522 lung),growth (A549/ATCC NSCLC),growth (786-0 renal),growth (COLO 205 colon)
COc1ccc2nc(-c3ccc(Cl)cc3)cc(-c3nnc(SCC(=O)Nc4ccc(/C(C)=N\O)cc4)o3)c2c1,2.74% (active),22.8%,57.4%,60%,-31.2% (active),19.1%,9.31% (active),-9.66% (active),25.9%,56.1%
CCCS(=O)(=O)Nc1ccc(F)c(C(=O)c2c[nH]c3ncc(-c4ccc(OCCCC5CCCCN5)nc4)cc23)c1F (stereo not given),80.7%,69.9%,97.8%,65.5%,79.9%,4.71% (active),59.5%,83.5%,78.7%,2.52% (active)
CC(C)(C)c1nc2c(s1)c1nc(N)ncc1c1ccc(NS(=O)(=O)c3c(F)cccc3F)c(F)c12,78.5%,65.4%,60.4%,84.1%,52.5%,44.1%,50.3%,55.8%,66.1%,4.03% (active)
COc1ccccc1Nc1nnc(-c2ccc(Cl)cc2)o1,63.9%,73.6%,70.5%,47.4%,16.1%,91.1%,16.6%,34.4%,75.8%,35.3%
O=C1NC(SCc2ccc(F)cc2)=N/C1=C/c1cccc(OCc2ccc(Cl)cc2)c1,57.6%,-7.92% (active),50.3%,45.9%,11.8%,68%,67.5%,26.2%,-33.3% (active),55.3%
COCCc1n(Cc2ccc3ccccc3c2)c2ccccc2[n+]1Cc1ccc2ccccc2c1,-24.3% (active),-7.12% (active),5.25% (active),-19.1% (active),-65.3% (active),-53.1% (active),-54.4% (active),4.72% (active),-94.3% (active),-71% (active)
O=C1Nc2ccc(Cl)cc2/C1=N/c1nc(-c2ccc(Cl)cc2)cs1,7.9% (active),36.9%,48.9%,-5.13% (active),-10.2% (active),-13.1% (active),-12.8% (active),7.91% (active),-16.2% (active),-51.6% (active)
CC1=C/C(=N\N=C2/C=C(C)CC(C)(C)C2)CC(C)(C)C1,102%,106%,92.7%,90.9%,104%,92.3%,81.4%,88.6%,102%,119%
Cn1c2ccccc2c2c(OC(=O)c3ccccc3)c3c(nc21)-c1ccccc1C3,86.1%,100%,92.9%,73.1%,105%,91.5%,58.2%,93.1%,96.9%,121%
c1ccc(Sc2ncccn2)nc1,93%,92.2%,111%,100%,103%,89%,91.6%,103%,103%,116%
CSc1cccc(NC(=O)Nc2nc3c(C)cccc3s2)c1,90.2%,83.2%,102%,87.4%,97.6%,86.6%,77.6%,95.1%,96.2%,120%
O=C(CN1N=C(c2ccc(F)cc2)CCC1=O)Nc1nc2ccccc2s1,-26.2% (active),41.7%,95.1%,-23.7% (active),51.3%,-77.1% (active),-73.5% (active),-48.8% (active),-90.2% (active),87.2%
CC1CCCN(CCCCCOc2ccc3oc4ccccc4c(=O)c3c2)C1 (stereo not given),75%,104%,76.9%,91.3%,75.5%,90.2%,67.4%,68.7%,69.8%,36.1%
CCC1=C[C@H]2CN(CCc3c([nH]c4ccccc34)[C@@](C(=O)OC)(c3cc4c(cc3OC)N(C)[C@H]3[C@@](O)(C(=O)OC)[C@H](OC(C)=O)[C@]5(CC)[C@@H]6C[C@@H]6CN6CC[C@]43[C@@H]65)C2)C1,44%,47.9%,66.1%,10.7%,5.3% (active),-7.42% (active),-29% (active),17.7%,12.6%,-43.5% (active)
O=C(NCc1ccccc1)c1ccc2c(c1)NC(=O)[C@@H]1CCCN21,90.6%,103%,92.8%,103%,94.7%,102%,91.3%,106%,95.9%,110%
Cc1c(Cl)cccc1NC(=O)c1sc2nc3c(cc2c1N)CCCCCC3,42.7%,52.2%,45.6%,30.6%,8.77% (active),29.3%,-27.7% (active),19.1%,23.3%,-12% (active)
CCOC(=O)NCCc1nc2c([nH]1)c(=O)n(C)c(=O)n2C,93.7%,105%,103%,115%,106%,93.5%,92.5%,104%,102%,109%
COC(=O)/C=C/c1cc(OC)c2c(c1)[C@@H](C(=O)OC)[C@H](c1ccc(OC)c(OC)c1)O2,38.9%,79.4%,98.3%,24.9%,59.7%,66.8%,22.1%,67.2%,37.9%,23.9%
S=c1ssnc1-c1cc2ccccc2o1,84.3%,92.9%,91.8%,86.7%,70%,4.61% (active),79.2%,88.2%,24.1%,83.6%
Cc1cc(C)c2nc(Nc3nc(C)c(C)c(=O)[nH]3)nc(C)c2c1,18.4%,-4.16% (active),23.8%,12.2%,8.55% (active),7.24% (active),7.15% (active),-32.4% (active),6.33% (active),1.63% (active)
COc1cc(C(=O)N2CCN(c3ccccc3OC)CC2)c(NC(=O)c2cnccn2)cc1OCc1ccccc1,77.9%,88.3%,69.4%,84.9%,121%,10.7%,73.7%,91.8%,87.3%,99.4%
Cc1cccc2nc3c(n12)C(=O)C(=O)c1ccccc1-3,39.6%,80%,90%,26%,37.3%,92.6%,43.8%,61.2%,106%,98.3%
COc1ccc2c(c1)/C(=C1\S/C(=N/c3nnc(C)s3)NC1=O)C(=O)N2Cc1ccc(Cl)cc1,34.5%,56.5%,49.9%,66.8%,8.75% (active),26%,45.8%,36.2%,49.2%,79.9%
O=C(Nc1ccc(N=Cc2ccccc2O)cc1)NC1C=c2ccccc2=CC1 (stereo not given),100%,87.8%,98.6%,101%,108%,109%,93.3%,87.9%,98.2%,117%
CN(CCC#N)C(=O)Nc1ccccc1,101%,106%,107%,98.8%,112%,114%,79.8%,101%,101%,112%
Cc1nnc(/N=C2\NC(=O)/C(=C/c3ccc(N(C)C)cc3)S2)s1,81.7%,89.2%,85.5%,65.8%,33.2%,85.1%,2.45% (active),63.5%,76.8%,98.7%

# — PubChem BioAssay (NCI)
